According to the supplement of paper PMC3545927:
This is one part of the list. No count for the full screen is at hand.

Target: furin, P09958
Assay: furin cleavage Z-score vs untreated control; higher = more cleavage, active = 3.5 or more, inactive = 1 or less, 8 variable residues between constant flanks
Summary of the method: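 Read counts from sequencing released DNA gave abundance for each bead-bound 8-mer peptide–cDNA fusion cut by purified furin over 7.5, 15 or 30 min. The cleavage Z-score compares log counts with furin-free reactions after lowess adjustment and median absolute deviation scaling.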
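Also: purified furin at 1:10 enzyme:substrate in 50 mM HEPES pH 7.5.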

furin, P09958, sequence (P09958 whole entry): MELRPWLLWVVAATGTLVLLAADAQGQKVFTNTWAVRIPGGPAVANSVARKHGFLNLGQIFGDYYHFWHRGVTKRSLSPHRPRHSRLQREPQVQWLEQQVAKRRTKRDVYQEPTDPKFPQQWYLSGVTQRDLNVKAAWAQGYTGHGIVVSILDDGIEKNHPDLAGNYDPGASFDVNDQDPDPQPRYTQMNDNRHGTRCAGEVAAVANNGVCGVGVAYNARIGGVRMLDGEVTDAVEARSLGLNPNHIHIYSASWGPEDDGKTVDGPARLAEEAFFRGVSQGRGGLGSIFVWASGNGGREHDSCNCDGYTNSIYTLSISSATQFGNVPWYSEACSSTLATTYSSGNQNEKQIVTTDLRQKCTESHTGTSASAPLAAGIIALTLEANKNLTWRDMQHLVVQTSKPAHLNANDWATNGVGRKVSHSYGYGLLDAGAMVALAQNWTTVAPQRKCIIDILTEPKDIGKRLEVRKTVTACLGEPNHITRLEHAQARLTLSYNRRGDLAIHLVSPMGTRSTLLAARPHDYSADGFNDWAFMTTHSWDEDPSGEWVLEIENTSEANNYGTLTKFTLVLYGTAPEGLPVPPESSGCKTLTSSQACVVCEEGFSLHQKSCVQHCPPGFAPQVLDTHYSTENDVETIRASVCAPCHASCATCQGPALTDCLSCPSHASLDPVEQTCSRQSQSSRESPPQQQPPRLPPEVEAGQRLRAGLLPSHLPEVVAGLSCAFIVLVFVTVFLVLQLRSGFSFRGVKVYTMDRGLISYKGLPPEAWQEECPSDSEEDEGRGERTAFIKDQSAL

Sequence | furin cleavage Z-score (7.5 min) | furin cleavage Z-score (15 min) | furin cleavage Z-score (30 min)
CAMEECLQHLAGNASASA [HC24] | 0.426 (inactive) | 0.849 (inactive) | 1.01
CAMEECIQHLAGNASASA [HC25] | 2.89 | 0.509 (inactive) | 1.63
CARKKRPGGGAGNASASA [FS-2344] | 0.0138 (inactive) | 0.394 (inactive) | -0.0781 (inactive)
CARKKRIVTGAGNASASA [FS-2342] | 4.57 (active) | 4.97 (active) | 5.79 (active)
CARKKRSTSAAGNASASA [FU2] | 12.7 (active) | 14.1 (active) | 8.12 (active)
CARTYRWLSAAGNASASA [FS-2192] | -0.657 (inactive) | 1.48 | 0.201 (inactive)
CASSASQLSAAGNASASA [HC1261] | 0.811 (inactive) | -0.271 (inactive) | -1.07 (inactive)
CARKKRTTSAAGNASASA [FS-2345] | 8.37 (active) | 8.69 (active) | 6.28 (active)
CARKGKSSSAAGNASASA [FS-1725] | -1.17 (inactive) | -1.17 (inactive) | -0.784 (inactive)
CAMKKRDLSAAGNASASA [FS-2872] | 4.25 (active) | 5.63 (active) | 4.84 (active)
CASGKPAIIPAGNASASA [HC1005] | -1.38 (inactive) | -0.473 (inactive) | 0.121 (inactive)
CATTPCSCSWAGNASASA [HC1900] | -1.59 (inactive) | -2.52 (inactive) | -0.421 (inactive)
